# In PubChem BioAssay (NCI):
# Compounds without any hit were thinned out: in the full panel of roughly 79,000, 15% have a hit. Unmarked numbers belong to inactive results. Activity calls are given as the source filed them. Cut-off read from the data, not from the text of the source: active = growth inhibition above about 70%; inactive = the rest.
# Legend:
# [1] = NCI Yeast Anticancer Drug Screen. Data for the mlh1 strain (AID 171);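 note: 0% = growth of vehicle-treated control cultures of the same strain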; details: S. cerevisiae mlh1 strain growth inhibition, stronger effect = higher value
# Outline: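 Steps: expose the defined-mutant yeast strain to compound; expose a parallel culture to vehicle; measure growth; express compound effect as inhibition relative to the vehicle culture.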
# [2] = NCI Yeast Anticancer Drug Screen. Data for the sgs1 strain (AID 173);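 note: 0% = growth of vehicle-only control cultures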; details: S. cerevisiae sgs1 mutant, stronger effect = higher value
# Outline: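 Treat defined-mutant yeast with compound; measure growth; calculate inhibition relative to vehicle-treated cells.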
# [3] = NCI Yeast Anticancer Drug Screen. Data for the mlh1 rad18 strain (AID 175); details: S. cerevisiae mlh1 rad18 strain growth inhibition, stronger effect = higher value
# Outline: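 Test agents were incubated with a yeast strain of defined genotype (DNA damage repair defect). Inhibition of growth was derived by comparison with vehicle-exposed cultures.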
# [4] = NCI Yeast Anticancer Drug Screen. Data for the rad18 strain (AID 177); details: S. cerevisiae rad18 mutant growth inhibition, stronger effect = higher value
# Outline: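 A genetically defined yeast mutant impaired in DNA damage repair was treated with test compounds, then its growth was measured against cultures receiving vehicle alone.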
# [5] = NCI Yeast Anticancer Drug Screen. Data for the rad52 strain (AID 147);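 note: 0% = growth of vehicle-treated control cultures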; details: S. cerevisiae rad52 mutant growth inhibition, stronger effect = higher value
# Outline: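 Screen used a yeast mutant impaired in DNA repair. After compound exposure, growth was measured. Values reflect inhibition compared with vehicle-treated cells.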
# [6] = NCI Yeast Anticancer Drug Screen. Data for the rad50EPP+ strain (AID 151);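 note: 0% = growth of vehicle-treated control cultures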; details: S. cerevisiae rad50 mutant strain, stronger effect = higher value
# Outline: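 Exposing the rad50EPP+ strain to each compound, growth was compared with vehicle-only cultures to give inhibition.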
# [7] = NCI Yeast Anticancer Drug Screen. Data for the mgt1 strain (AID 153); details: S. cerevisiae mgt1 mutant growth inhibition, stronger effect = higher value
# Outline: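 Genetically defined yeast (mgt1) treated with compound; inhibition of growth expressed against vehicle-treated controls.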
# [8] = NCI Yeast Anticancer Drug Screen. Data for the rad50 strain (AID 155);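 note: 0% = growth of vehicle-only cultures of the same strain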; details: S. cerevisiae rad50 strain growth inhibition, stronger effect = higher value
# Outline: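 Relative growth inhibition (compound vs vehicle) was measured in yeast with a defined repair-gene alteration.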
# [9] = NCI Yeast Anticancer Drug Screen. Data for the mec2-1 strain (AID 157); details: S. cerevisiae mec2-1 strain, stronger effect = higher value
# Outline: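 Readout is yeast growth inhibition, normalised to vehicle-treated controls, in the mec2-1 strain exposed to compound.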
# [10] = NCI Yeast Anticancer Drug Screen. Data for the rad14 strain (AID 159);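 note: 0% = growth of vehicle-treated control cultures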; details: S. cerevisiae rad14 strain growth inhibition, stronger effect = higher value
# Outline: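 Screen for anticancer potential: a yeast strain altered in DNA damage repair is grown with compound, and reduced growth is quantified against vehicle controls.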
# [11] = NCI Yeast Anticancer Drug Screen. Data for the sgs1 mgt1 strain (AID 161);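 note: 0% = growth of cultures given vehicle only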; details: S. cerevisiae sgs1 mgt1 strain, stronger effect = higher value
# Outline: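 Percent growth inhibition was derived by comparing compound-exposed mutant yeast with vehicle-exposed cultures. The strain carries alterations in DNA damage repair.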
# [12] = NCI Yeast Anticancer Drug Screen. Data for the CLN2oe strain (AID 163);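 note: 0% = growth of vehicle-only control cultures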; details: S. cerevisiae CLN2oe strain, stronger effect = higher value
# Outline: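 Values reflect how much compound exposure reduced yeast growth, referenced to vehicle-exposed cells. Assay organism is a strain with a defined genetic change affecting cell-cycle control.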
# [13] = NCI Yeast Anticancer Drug Screen. Data for the cln2 rad14 strain (AID 165);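 note: 0% = growth equal to vehicle treated cultures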; details: S. cerevisiae cln2 rad14 strain, stronger effect = higher value
# Outline: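 Relative to vehicle controls, growth inhibition of compound-treated cln2 rad14 yeast was recorded.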
# [14] = NCI Yeast Anticancer Drug Screen. Data for the bub3 strain (AID 167); details: S. cerevisiae bub3 mutant strain, stronger effect = higher value
# Outline: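 Screening used yeast with an engineered genetic alteration affecting cell cycle control. Compound-exposed cultures were compared with vehicle cultures, and reduced growth was taken as inhibition.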
# [15] = NCI Yeast Anticancer Drug Screen. Data for the wt2 strain (AID 169);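 note: 0% = growth of vehicle-treated yeast cultures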; details: S. cerevisiae wt2 strain growth inhibition, stronger effect = higher value
# Outline: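 Values express reduction in yeast growth under compound treatment, referenced to vehicle-treated cells.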
# [16] = at 5.0 µM (retest, dose inferred, filed as 0.5)
# [17] = at 50.0 µM (retest, dose inferred, filed as 5.0)
structure (smiles),measurement,setting,value
O=[N+]([O-])c1ccc2[nH]c3c(-c4ccccc4)nccc3c2c1,growth inhibition,[1]; at 1.2 µM,-2%
same,growth inhibition,[1]; at 3.7 µM,15%
same,growth inhibition,[1]; at 11.0 µM,96% (active)
same,growth inhibition,[1]; at 33.0 µM,97% (active)
same,growth inhibition,[1]; at 100.0 µM,97% (active)
same,growth inhibition,[2]; at 1.2 µM,-12%
same,growth inhibition,[2]; at 3.7 µM,0%
same,growth inhibition,[2]; at 11.0 µM,93% (active)
same,growth inhibition,[2]; at 33.0 µM,97% (active)
same,growth inhibition,[2]; at 100.0 µM,96% (active)
same,growth inhibition,[3]; [16],3%
same,growth inhibition,[3]; [17],96% (active)
same,growth inhibition,[3]; at 50.0 µM,97.8% (active)
same,growth inhibition,[4]; at 1.2 µM,-1%
same,growth inhibition,[4]; at 3.7 µM,-4%
same,growth inhibition,[4]; at 11.0 µM,95% (active)
same,growth inhibition,[4]; at 33.0 µM,96% (active)
same,growth inhibition,[4]; at 100.0 µM,97% (active)
c1ccc([P+](CCN2Cc3ccccc3C2)(c2ccccc2)c2ccccc2)cc1,growth inhibition,[5]; at 1.2 µM,29%
same,growth inhibition,[5]; at 3.7 µM,54%
same,growth inhibition,[5]; at 11.0 µM,39%
same,growth inhibition,[5]; at 33.0 µM,64%
same,growth inhibition,[5]; at 100.0 µM,95% (active)
same,growth inhibition,[6]; at 1.2 µM,-21%
same,growth inhibition,[6]; at 3.7 µM,-15%
same,growth inhibition,[6]; at 11.0 µM,-10%
same,growth inhibition,[6]; at 33.0 µM,-8%
same,growth inhibition,[6]; at 100.0 µM,6%
same,growth inhibition,[7]; at 1.2 µM,-19%
same,growth inhibition,[7]; at 3.7 µM,2%
same,growth inhibition,[7]; at 11.0 µM,28%
same,growth inhibition,[7]; at 33.0 µM,48%
same,growth inhibition,[7]; at 100.0 µM,95% (active)
same,growth inhibition,[8]; at 1.2 µM,30%
same,growth inhibition,[8]; at 3.7 µM,64%
same,growth inhibition,[8]; [16],64%
same,growth inhibition,[8]; at 11.0 µM,61%
same,growth inhibition,[8]; at 33.0 µM,61%
same,growth inhibition,[8]; [17],69%
same,growth inhibition,[8]; at 50.0 µM,72.1% (active)
same,growth inhibition,[8]; at 100.0 µM,95% (active)
same,growth inhibition,[9]; at 1.2 µM,-15%
same,growth inhibition,[9]; at 3.7 µM,39%
same,growth inhibition,[9]; [16],49%
same,growth inhibition,[9]; at 11.0 µM,36%
same,growth inhibition,[9]; at 33.0 µM,67%
same,growth inhibition,[9]; [17],81% (active)
same,growth inhibition,[9]; at 50.0 µM,78.9% (active)
same,growth inhibition,[9]; at 100.0 µM,95% (active)
same,growth inhibition,[10]; at 1.2 µM,-22%
same,growth inhibition,[10]; at 3.7 µM,13%
same,growth inhibition,[10]; at 11.0 µM,21%
same,growth inhibition,[10]; at 33.0 µM,53%
same,growth inhibition,[10]; at 100.0 µM,70% (active)
same,growth inhibition,[11]; [16],22%
same,growth inhibition,[11]; [17],97% (active)
same,growth inhibition,[11]; at 50.0 µM,82% (active)
same,growth inhibition,[12]; at 1.2 µM,19%
same,growth inhibition,[12]; at 3.7 µM,11%
same,growth inhibition,[12]; at 11.0 µM,29%
same,growth inhibition,[12]; at 33.0 µM,50%
same,growth inhibition,[12]; at 100.0 µM,93% (active)
same,growth inhibition,[13]; [16],23%
same,growth inhibition,[13]; [17],25%
same,growth inhibition,[13]; at 50.0 µM,76% (active)
same,growth inhibition,[14]; at 1.2 µM,7%
same,growth inhibition,[14]; at 3.7 µM,39%
same,growth inhibition,[14]; [16],21%
same,growth inhibition,[14]; at 11.0 µM,31%
same,growth inhibition,[14]; at 33.0 µM,64%
same,growth inhibition,[14]; [17],98% (active)
same,growth inhibition,[14]; at 50.0 µM,79.1% (active)
same,growth inhibition,[14]; at 100.0 µM,94% (active)
same,growth inhibition,[15]; at 1.2 µM,-45%
same,growth inhibition,[15]; at 3.7 µM,-19%
same,growth inhibition,[15]; at 11.0 µM,11%
same,growth inhibition,[15]; at 33.0 µM,31%
same,growth inhibition,[15]; at 100.0 µM,93% (active)
same,growth inhibition,[1]; at 1.2 µM,-39%
same,growth inhibition,[1]; at 3.7 µM,18%
same,growth inhibition,[1]; at 11.0 µM,32%
same,growth inhibition,[1]; at 33.0 µM,60%
same,growth inhibition,[1]; at 100.0 µM,95% (active)
same,growth inhibition,[2]; at 1.2 µM,13%
same,growth inhibition,[2]; at 3.7 µM,35%
same,growth inhibition,[2]; at 11.0 µM,53%
same,growth inhibition,[2]; at 33.0 µM,67%
same,growth inhibition,[2]; at 100.0 µM,96% (active)
same,growth inhibition,[3]; [16],71% (active)
same,growth inhibition,[3]; [17],87% (active)
same,growth inhibition,[3]; at 50.0 µM,88.8% (active)
same,growth inhibition,[4]; at 1.2 µM,49%
same,growth inhibition,[4]; at 3.7 µM,71% (active)
same,growth inhibition,[4]; at 11.0 µM,58%
same,growth inhibition,[4]; at 33.0 µM,74% (active)
same,growth inhibition,[4]; at 100.0 µM,96% (active)
